HTT ATP protect – Huntington cell model cytoprotection by ATP luminescence | PC12 HTT-Q103 induced, cytoprotection, ATP luminescence, 40 h | AID 1471 | hit rate 0.14% among 230,000 | Potency, µM (series often up to 56.4 µM), for the others: cytoprotection (ATP increase), actives largely listed as activators; note: potency is the fitted concentration of half-maximal effect; % of control where 0% means no effect; nearly all actives have a fitted effect of over 45% in size
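PC12 cells with ecdysone-inducible HTT exon 1 Q103-GFP, induced with 100 nM tebufenozide and co-treated with library compounds in a dose series (1536-well, 1500 cells/well). Cytoprotection read as ATP content by ATPlite luminescence.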
HttQ103 aggreg – inhibitors of mutant huntingtin aggregate formation in PC12 cells; Potency, µM (series often up to 46.1 µM), for inactives: at the highest dose activity change, negative = inhibition, usual class: inhibitors; hit rate 1.1% among 220,000; PC12 HttQ103-GFP aggregates, Acumen cytometry, 40 h; note: potency is the fitted concentration of half-maximal effect; % is set by controls: 0 for no effect and ±100 for the full control effect; nearly all actives have a fitted effect of over 60% in size
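Aggregate formation scored by laser-scanning cytometer (488 excitation, 500–530 emission) in lysed PC12 cells expressing Q103-GFP after 100 nM tebufenozide induction; library tested in dose series, with ATPLite reagent added in the multiplex.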
GALK inhibitor – galactokinase (human) inhibition; P51570; Purified GALK, Kinase-Glo residual ATP luminescence; Potency, µM (doses to about 57.5 µM), for the others: at the top dose activity change, negative = inhibition, hits mostly inhibitors; hit rate 0.007% among 270,000; AID 1868; note: potency is the fitted concentration of half-maximal effect; % is set by controls: 0 for no effect and ±100 for the full control effect
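Galactose (100 uM) and ATP (35 uM) were turned over by 5 nM GALK for 1 h at RT. Kinase-Glo Plus then converted the remaining ATP into a luminescent signal.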
PI4K2A block – blocks human PI4K2A kinase activity | purified PI4K2A, ADP-Glo luminescence, 1 h; active compounds read low | Q9BTU6 | hit rate 0.13% among 420,000 | activity change, negative = inhibition, % at 76.9 µM; in the data active = activity change below about -50%; inconclusive = mostly about -30% to -49%;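 note: -100% = wells without enzyme as full effect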
Target sequence (Q9BTU6 whole entry, looked up): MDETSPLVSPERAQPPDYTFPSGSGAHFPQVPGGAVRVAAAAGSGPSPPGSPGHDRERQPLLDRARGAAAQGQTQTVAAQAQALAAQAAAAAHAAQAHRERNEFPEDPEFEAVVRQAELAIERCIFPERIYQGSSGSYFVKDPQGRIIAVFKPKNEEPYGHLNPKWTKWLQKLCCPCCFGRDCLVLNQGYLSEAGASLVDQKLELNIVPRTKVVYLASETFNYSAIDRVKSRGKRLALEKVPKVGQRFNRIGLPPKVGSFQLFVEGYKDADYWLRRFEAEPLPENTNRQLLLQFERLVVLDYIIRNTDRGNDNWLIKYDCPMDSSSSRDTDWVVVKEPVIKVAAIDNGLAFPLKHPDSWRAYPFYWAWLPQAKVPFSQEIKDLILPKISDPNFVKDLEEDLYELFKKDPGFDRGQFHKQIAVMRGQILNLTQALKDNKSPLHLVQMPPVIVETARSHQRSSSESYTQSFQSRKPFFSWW
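ADP-Glo luminescence measured ADP generated by PI4K2A enzyme (4 ug/mL before mixing) with 1.2 mM PI substrate (pre-mix) and 300 microM ATP (pre-mix). Tris pH7.5 buffer with MgCl2, Triton X-100; 1 h reaction at ambient temperature.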
* marks the source's active call; other numbers are inactive results; i = inactive; ? = inconclusive; / = no result given; [ ] = dose if it differs, or a comment. This excerpt belongs to a sample that is enriched for hits. Unless noted, calls come from the whole dose curve; as a rule, active = well fitted curve in the direction sought with a large enough effect; inconclusive = small, poorly fitted or top-dose-only effect, or another doubt; inactive = no such curve, though single readings can be large; an effect the other way counts as inactive or inconclusive.

SMILES	HTT ATP protect	HttQ103 aggreg	GALK inhibitor	PI4K2A block
COc1ccc(-n2c(C)c(C(C)=O)c3cc(O)ccc32)cc1	-10.4%[10 µM]	0.316µM*	0.9%	-0.8
O=C(N/N=C/c1cn(-c2ccccc2)nc1-c1cccs1)c1ccccc1F	22.2%[10 µM]	?	-0.2%	3.5
COc1ccc(-n2nc(C(=O)NCC(=O)N3CCCCCC3)c3ccccc3c2=O)cc1	/	/	5.0%	3.8
CCC(Sc1nncn1C)C(=O)Nc1ccccc1OC (stereo unspecified)	14.1µM*	5.6%	0.5%	-3.1
COc1ccc(C(C#N)c2ccc(=O)[nH]n2)cc1 (stereo unspecified)	-42.7%	?	3.4%	-62.2*
O=C(c1cccc(C(F)(F)F)c1)N1CC[C@H]2[C@H](CCCN2Cc2ccc(F)cc2)C1	/	/	/	-2.2
Nc1ccc2nc(-c3ccccc3)sc2c1	-112.6%	-5.6%	9.4%	-54.9*
Cc1ccc(NC(=O)c2oc3c(c2C)C(=O)CC(C)(C)C3)cc1	-6.2%[0.074 µM]	-13.3%	-0.7%	2.0
COc1ccc(O)c(/C=N/NC(=S)Nc2cccnc2)c1	-147.8%	12.6µM*	5.2%	5.5
O=C(c1cc(Cl)cc(Cl)c1)N1CCC(Oc2cccnc2)CC1	/	/	/	-4.4
CC(=O)c1cc2ccccc2s1	/	/	/	-0.5
CN(C)C=Nc1nonc1-c1ccccc1	6.5%[10 µM]	19.1%[9.22 µM]	7.8%	2.8
CCOc1ccc(S(=O)(=O)NC(=O)c2ccccc2)cc1	/	/	-5.8%	-4.0
COc1ccc(CCN2C(=O)CC(N3CCOCC3)C2=O)cc1 (stereo unspecified)	1.26µM*	-1.5%	2.0%	0.8
CCCCCCCCSc1nnc(CSc2nc3nc(C)cc(C)n3n2)o1	-40.3%	22.4µM*	-0.2%	3.1
CC1Cc2ccccc2N1c1ncnc(N)c1[N+](=O)[O-] (stereo unspecified)	?	0.891µM*	1.8%	-8.2
Nc1ncnc(Sc2ncccn2)c1[N+](=O)[O-]	21.4%[10 µM]	5.01µM*	2.3%	-6.7
CCC(COC(=O)Nc1cccc(C)c1)NC(=O)OCC(C)C (stereo unspecified)	-35.4%	10µM*	3.3%	1.1
Cc1ccc(Nc2ncnc3sc(C)c(C)c23)cc1	-4.5%[10 µM]	?	0.7%	0.2
CN(Cc1nc(-c2cccnc2)no1)S(=O)(=O)c1ccc(Br)cc1	-18.5%[10 µM]	22.4µM*	2.5%	4.4
O=C(c1ccc(Cl)cc1)c1coc2ccc(O)cc12	-39.8%	0.631µM*	3.8%	7.8
CC1CCCCN1c1ncnc2ccccc12 (stereo unspecified)	-15.8%	10µM*	0.1%	-2.4
N/C(=N\OC(=O)c1ccc2ccccc2c1)c1ccncc1	18.4%[10 µM]	6.9%[9.22 µM]	-3.0%	-6.8
C=CCN1C(=O)[C@@H](CC(=O)NCCc2ccccc2OC)[C@]2(C(=O)OC)CCCCC=C12	/	/	/	-5.4
c1ccc2c(c1)CCc1ccccc1N2	/	/	/	0.1
SMILES	HTT ATP protect	HttQ103 aggreg	GALK inhibitor	PI4K2A block
C=CCNC(=O)CN(C(=O)c1csc2ccc(Cl)cc12)c1cccc(Br)c1	/	/	/	-3.7
CC(C)NC(=O)c1ccc2c3n(nc2c1)-c1ccccc1CO3	-90.7%[10 µM]	-7.2%[9.22 µM]	8.3%	-62.6*
COC(=O)c1ccc(Cn2ccc3ccc(-c4ccc5ccn(C(=O)c6ccccc6C)c5c4)cc32)cc1	/	/	/	-0.5
COc1ccc(CCC(C)Nc2ccc(F)cc2)cc1 (stereo unspecified)	-5.5%	-8.7%	4.5%	-0.7
O=C(Oc1c(Cl)cc(Cl)c2cccnc12)c1cccc([N+](=O)[O-])c1	-80.7%[10 µM]	2.82µM*	0.1%	-25.3
CCCCn1c(=O)c2[nH]c(C34CC5CC(CC3C5)C4)nc2n(CCCO)c1=O	-122.1%	/	/	/
COCCCNC(=O)C[C@H]1C[C@@]2(C(=O)OC)C(=C[C@H](C(C)C)O[C@@H]2C2CC2)N(CCc2ccc(OC)c(OC)c2)C1=O	/	/	/	-0.9
CCCCCCn1c2c(c(=N)c3c1CCC3)CCC2	-16.9%[0.074 µM]	1.78µM*	3.0%	-1.9
[O-][n+]1ccccc1SSc1cccc[n+]1[O-]	-98.4%	5.01µM*	/	i
CCc1oc2c(C)c(O)ccc2c(=O)c1-c1ccc2ccccc2n1	-33.8%	-5.5%	5.6%	-51.6*
CN(C)c1ccc(NC2=C(Cl)C(=O)c3ccccc3C2=O)cc1	-23.1%[10 µM]	14.1µM*	/	?
CCOC(=O)C1=C(C)N=C2SC(C)C(=O)N2C1c1cccc(F)c1 (stereo unspecified)	25.1µM*	4.6%	4.6%	-5.8
CCC(=O)N1Cc2ccccc2-c2ccccc2C1=O	3.4%[0.074 µM]	5.62µM*	0.9%	0.6
CC(=O)SC1CC2=CC(=O)CC[C@]2(C)C2CC[C@@]3(C)C(CC[C@@]34CCC(=O)O4)C12 (stereo partly specified)	/	/	/	-0.5
Fc1ccc(Nc2cncc(-c3ccsc3)c2)cc1Cl	/	/	/	-50.3*
COc1cc(O)oc1C=Nc1ccc(C(=O)O)cc1	-11.7%	29.8%	12.7%	-50.3*
O=C(Nc1ccc(C(=O)N2CCCC2)cc1)c1ccccc1F	-36.6%[10 µM]	-5.4%	10.7%	-70.3*
CN=c1scc(-c2ccco2)n1/N=C/c1ccc(O)c(O)c1	-237.2%	8.91µM*	-2.6%	-15.2
CCCCCCc1cc2cc(-c3nnc(-c4ccccc4OC)o3)c(=O)oc2cc1O	-15.3%	?	-1.1%	-3.3
Cn1c2c(c(=O)n(C)c1=O)C(C(F)(F)F)(C(F)(F)F)N=C(c1ccc(Cl)cc1)N2	-64.8%	1.26µM*	4.9%	-5.0
CNC(=S)/N=C/NOCc1ccc(Cl)cc1Cl	-32.9%[10 µM]	7.94µM*	-0.2%	-8.8
CCOC(=O)c1ccc(N2N=C(C)/C(=C/C=C/c3ccco3)C2=O)cc1	7.3%[10 µM]	?	-1.4%	-2.7
COc1ccc(N2CCCN(CC(=O)Nc3ccc(Cl)c(Cl)c3)CC2)cc1	/	/	/	0.4
COc1ccccc1-c1nnc(NC(=O)c2ccc(S(=O)(=O)N(C)C)cc2)o1	-3.4%	13.2%[9.22 µM]	0.0%	-3.7
CCOC(=O)C1=C(C)NC(C)=C(C(=O)OCC)C1c1c(F)c(F)c(F)c(F)c1F	/	/	/	-0.4
SMILES	HTT ATP protect	HttQ103 aggreg	GALK inhibitor	PI4K2A block
O=C(Nc1ccc([N+](=O)[O-])cc1)Nc1ccc(OC(F)F)c(Cl)c1	/	11.2µM*	/	-0.6
COC(=O)[C@]12C[C@H](CC(=O)N3CCCC3)C(=O)N(Cc3cccc4ccccc34)C1=C[C@H](C1CCCC1)O[C@@H]2C	/	/	/	-1.2
O=C(Nc1ccc(OC(F)F)c(Cl)c1)c1cccc(OC(F)F)c1	-90.2%	3.98µM*	-2.6%	-10.6
CCOCCOC(=O)/C=C/c1ccc(OC)cc1	/	/	/	0.0
O=C(Oc1ccc(Cl)c2cccnc12)c1cccc([N+](=O)[O-])c1	-20.8%[10 µM]	-30.6%	0.4%	-8.5
O=S(=O)(c1ccc(Br)cc1)N1CCN(c2cc(-c3ccccc3)nc3ncnn23)CC1	2.0%	2.4%	-0.9%	4.7
O=C(CCC(=O)Nc1ccc(F)cc1)N/N=C/c1ccccc1O	-40.8%	?	-3.3%	-0.6
CC1(C)c2ssc(=S)c2-c2ccccc2N1C(=O)CSC1=NCCS1	?	-9.0%	-2.0%	-6.3

High-throughput results from PubChem.
